Laboratory results as given in PubChem BioAssay (NCATS).
Records with an inconclusive call do not appear. A call without a number means that no potency is given here. Activity calls are given as the source filed them. Calls come from the whole dose curve; as a rule, active = well fitted cell-killing curve with a large enough effect; inconclusive = small, poorly fitted or top-dose-only effect, or effect the other way; inactive = flat fitted curve, though single readings scatter.

Legend:
[1] = system: Tov-21-G; assay: Primary qHTS to identify gynecologic anti-cancer compounds using libraries of approved drugs and bioactive compounds (AID 1345084); settings: Gynecologic cancer cell panel viability, ATPlite luminescence, 48 h; series mostly up to 57.5 µM; note: nearly all actives have a fitted effect of over 55% in size
How it was run: (§1)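 Cells, 1,000 per well, plated 16 h, then exposed 48 h at 37 C to compounds. Viability by ATPlite luminescence after 15 min at room temperature.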

[2] = system: Tov112D; assay: as above; settings: Gynecologic cancer cell panel viability, ATPlite luminescence, 48 h; series mostly up to 57.5 µM
How it was run: as §1
Potency is the fitted concentration of half-maximal effect.

Row | SMILES | Potency [1] | Potency [2]
1 | COc1ccccc1C(=O)Nc1cccc(NC(=O)c2cccc(C)c2)c1 | inactive | inactive
2 | COc1ccc(Sc2ccc(NC(=O)c3ccccc3Cl)cc2C#N)cc1 | inactive | inactive
3 | CC/C(C)=C/C(=O)OC1C(OC2(C)CCC3C(C4C(C)CCC42)C3(C)C)OC(C)C(O)C1O (centres undefined) | inactive | inactive
4 | CN1CC[C@@H](c2c(O)cc(O)c3c(=O)cc(-c4ccc(C(F)(F)F)cc4Cl)oc23)[C@@H]1CO | inactive | inactive
5 | CCCSc1nc(N[C@@H]2C[C@H]2c2ccc(F)c(F)c2)c2nnn([C@@H]3C[C@H](OCCO)[C@@H](O)[C@H]3O)c2n1 | inactive | inactive
6 | O=C(NCCCc1ccccc1)c1cccc(-c2cc(O)c3ncccc3c2)c1 | inactive | 17.8 µM (active)
7 | O=C(N[C@H]1CCC[C@H](CO)C1)C1CCN(c2nc3cc(Cl)c(-c4ccc(Cl)cc4)cc3o2)CC1 | inactive | inactive
8 | CC1(C)OC[C@H](NC(=O)Nc2ccc(Br)cc2Br)[C@H](c2ccccc2)O1 | inactive | inactive
9 | CCC(C)C(=O)O[C@H]1[C@@H](OC(=O)c2ccoc2)C[C@](C)(O)[C@]23OC(C)(C)[C@H](C[C@H](OC(=O)c4ccoc4)[C@]12COC(C)=O)[C@H]3OC(C)=O (some centres undefined) | inactive | inactive
10 | FC(F)(F)c1ccccc1-c1cc(C(F)(F)F)c2nc(C3=NOC4(CCCCC4)C3)[nH]c2c1 | inactive | inactive
11 | C/C(=C\CCC(C)C1=CCC2(C)OC3=C(CC12)C(=O)C(O)CC3)CO (centres undefined) | inactive | inactive
12 | COC1CCN(c2cccc(-c3cc(NC(C)=O)nc(-n4nc(C)cc4C)n3)n2)CC1 | inactive | inactive
